# From PubChem BioAssay
# EPAC1 antagonist – qHTS for Antagonist of cAMP-regulated guanine nucleotide exchange factor 3 (EPAC1): primary screen | Potency, µM (highest dose often 115 µM), inactives show top-dose activity change, negative = inhibition, most hits filed as inhibitors | EPAC1 GEF assay, Rap1b-BODIPY-GDP exchange fluorescence | Rap guanine nucleotide exchange factor 3 (Homo sapiens), O95398 | 360,000 compounds, 0.14% hits;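 also: plate controls were vehicle for no effect and positive control for full effect; nearly all actives have a fitted effect of over 50% in size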
# USP1 inh – Inhibitors of USP1/UAF1: Primary Screen. 390,000 compounds, 0.23% hits. AID 743255, 2014. Potency, µM (highest dose often 57.1 µM), for inactives: top-dose activity change, negative = inhibition, most hits filed as inhibitors. recombinant USP1/UAF1, Ub-Rhodamine cleavage fluorescence; also: % is scaled to controls: 0 for no effect and ±100 for the full control effect; nearly all actives have a fitted effect of over 60% in size
#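 USP1/UAF1 complex (1 nM) preincubated 15 min at room temperature with compound, then Ub-Rho substrate (150 nM final) added. Kinetic fluorescence at 480/540 nm over 6 reads at 60 s intervals; 50 mM HEPES pH 7.8, 0.5 mM EDTA, 0.1 mg/ml BSA, 1 mM TCEP, 0.01% Tween-20.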
# EPAC1 agonist – qHTS for Agonist of cAMP-regulated guanine nucleotide exchange factor 3 (EPAC1): primary screen. Rap guanine nucleotide exchange factor 3 (Homo sapiens), O95398. EPAC1 agonist qHTS, biochemical assay; response scale: 100% = response to 6.5 mM cAMP. Potency, µM (highest dose often 154 µM), for the others: top-dose activation, actives largely listed as activators. 360,000 compounds, 0.073% hits. AID 720707, 2013; also: nearly all actives have a fitted effect of over 60% in size
#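 Compounds were pinned as a concentration titration into mixtures of EPAC1 (100 nM), BODIPY-GDP-loaded Rap1B (250 nM) and GDP (50 uM). After 5 min at room temperature, fluorescence was followed for 30 min; activity was scaled to 6.5 mM cAMP.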
# 12-LOX inh – Primary qHTS assay for inhibitors of human arachidonate 12S-lipoxygenase (ALOX12): Round 2 | 580,000 compounds, 1.1% hits | Polyunsaturated fatty acid lipoxygenase ALOX12 (Homo sapiens), P18054 | Potency, µM (top dose mostly 108 µM), without a hit: top-dose activity change, negative = inhibition, hits mostly inhibitors | purified 12hLO, xylenol orange hydroperoxide absorbance; also: % is scaled to controls: 0 for no effect and ±100 for the full control effect
# Target sequence (P18054 whole entry, looked up): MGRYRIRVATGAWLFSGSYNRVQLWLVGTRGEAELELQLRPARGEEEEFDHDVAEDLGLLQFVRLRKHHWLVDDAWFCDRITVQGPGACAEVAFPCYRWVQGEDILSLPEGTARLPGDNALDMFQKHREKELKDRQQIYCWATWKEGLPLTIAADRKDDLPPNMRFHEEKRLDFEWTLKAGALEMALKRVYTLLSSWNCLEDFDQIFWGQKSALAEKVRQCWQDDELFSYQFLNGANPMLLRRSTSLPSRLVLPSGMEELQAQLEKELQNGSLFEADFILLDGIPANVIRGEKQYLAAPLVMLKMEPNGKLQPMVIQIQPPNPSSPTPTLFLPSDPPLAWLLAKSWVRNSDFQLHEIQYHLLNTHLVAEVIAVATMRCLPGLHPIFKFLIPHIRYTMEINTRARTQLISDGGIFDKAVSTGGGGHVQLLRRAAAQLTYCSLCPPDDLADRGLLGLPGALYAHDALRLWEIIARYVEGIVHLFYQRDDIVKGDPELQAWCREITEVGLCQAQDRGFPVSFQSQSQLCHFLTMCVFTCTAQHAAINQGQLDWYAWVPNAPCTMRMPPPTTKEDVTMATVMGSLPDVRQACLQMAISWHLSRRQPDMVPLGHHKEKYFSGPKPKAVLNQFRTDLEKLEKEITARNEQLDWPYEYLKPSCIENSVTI
#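 Hydroperoxide product was detected by ferrous iron/xylenol orange as the 573 to 405 nm absorbance ratio. Arachidonic acid at 40 uM (final) was turned over for 30 min at room temperature by 150 nM human 12hLO, pH 7.0 Hepes buffer, after 15 min compound preincubation.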
# EPAC2 ag – qHTS for Agonist of cAMP-regulated guanine nucleotide exchange factor 4 (EPAC2): primary screen; EPAC2 activation, biochemical qHTS; response scale: 100% = 6.5 mM cAMP response; 360,000 compounds, 0.079% hits; Potency, µM (series often up to 154 µM), without a hit: at the highest dose activation, usual class: activators; also: nearly all actives have a fitted effect of over 50% in size
#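 Compounds were added across a concentration range to EPAC2 (100 nM), RAP1B-BODIPY-GDP (250 nM) and GDP (50 uM). After 5 min at room temperature, fluorescence was recorded at 5-min intervals for 30 min.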
# EPAC2 antagonist – qHTS for Antagonist of cAMP-regulated guanine nucleotide exchange factor 2 (EPAC2): primary screen. EPAC2 GEF exchange of Rap1B-BODIPY-GDP, fluorescence. Potency, µM (series often up to 114 µM), for inactives: top-dose activity, negative = inhibition, actives largely listed as inhibitors. 360,000 compounds, 0.18% hits. AID 720708, 2013; also: % is scaled to controls: 0 for no effect and ±100 for the full control effect; nearly all actives have a fitted effect of over 45% in size
# * hit, by the source's call; ? = inconclusive; . = not tested or not shown; ! = not confirmed by another sample; [ ] = remark or other dose. The list is not random: actives were taken first. Their share in the collection is about 1.3%. Calls follow the shape of the dose curve; as a rule, active = well fitted curve in the direction sought with a large enough effect; inconclusive = small, poorly fitted or top-dose-only effect, or another doubt; inactive = no such curve, though single readings can be large; an effect the other way counts as inactive or inconclusive. Potency is read from the fitted curve at half-maximal effect.
SMILES,EPAC1 antagonist,USP1 inh,EPAC1 agonist,12-LOX inh,EPAC2 ag,EPAC2 antagonist
COc1ccc(CNC(=O)c2ccc3c(=O)n(-c4cc(OC)ccc4OC)cnc3c2)cc1,.,.,.,7.8%,.,.
O=C1S/C(=C\c2ccc(O)c([N+](=O)[O-])c2)C(=O)N1c1ccccc1Cl,56.2µM*,-19.2%,-21.6%,?,5.0%,?
C/C(=N\Nc1c(F)c(F)c(Br)c(F)c1F)c1ccncc1,-4.6%,-20.1%,2.1%,77.5%,7.5%,-2.6%
COc1ccc(-c2nn(-c3ccc(F)cc3)c(OC(C)=O)c2-c2ccc(NC(C)=O)cc2)cc1OC,.,.,.,11.2µM*,.,.
CCCCCCCCc1ccc(C(=O)CCN(C)C)cc1,.,.,.,12.6µM*,.,.
CCc1nnc(NS(=O)(=O)c2ccc(NC(=S)NC(=O)c3ccccc3)cc2)s1,-8.7%,-16.4%,0.8%,7.94µM*,8.5%,-1.5%
COc1ccc(C=CC(=O)c2ccc([N+](=O)[O-])cc2)cc1,3.8%,-19.2%,6.7%,-5.1%,17.6%,4.7%
O=C(CSc1ccc(-c2ccco2)nn1)c1cccc([N+](=O)[O-])c1,20µM*,-14.1%,-0.4%,-26.0%,4.5%,17.0%
O=C(OCCOc1ccccc1F)c1n[nH]c(=O)c2ccccc12,.,.,.,-4.6%,.,.
CC(=O)N1CCN(c2nc(-c3ccco3)c3c(c2C#N)CC(C)(C)SC3)CC1,-2.5%,-8.2%,6.0%,35.5µM*!,-13.9%,-2.5%
O=C(C1=C(O)C(=O)N(CC2CCCO2)C1c1cccnc1)c1ccco1 (centres undefined),-5.8%,-14.8%,-1.1%,?,-0.6%,7.1%
O=C1CS(=O)(=O)N(Cc2cccc(F)c2)c2ccc(Br)cc21,?,?,-8.7%,?,7.2%,-20.7%
Cc1ccc(C(=O)Oc2cc(-c3ccccc3)no2)cc1,8.3%,-4.0%,-0.6%,204.3%,1.3%,4.8%
COc1ccc(C2NC(=S)NC3=C2CCc2cc(OC)ccc23)cc1 (centres undefined),-18.1%,-19.9%,6.8%,28.2µM*,15.2%,-3.2%
Cn1ccnc1C(=O)c1cccc(NC(=O)C(=O)N[C@H](CO)Cc2ccccc2)c1,.,.,.,1.1%,.,.
Cc1cccc(OCc2n[nH]c(=S)n2-c2ccccc2)c1,-23.2%,-10.0%,1.0%,35.5µM*,18.6%,13.9%
O=C(COCc1cc(-c2ccc(F)cc2)on1)Nc1ccccc1F,.,.,.,-0.4%,.,.
C/C(=C\C(=O)c1ccc(F)cc1)NCc1ccc2c(c1)OCO2,3.3%,-4.1%,14.7%,39.8µM*,7.7%,-7.5%
Cc1csc(N/N=C/c2ccc([N+](=O)[O-])cc2)n1,-13.0%,-22.4%,-1.5%,3.2%,-2.2%,11.1%
C=CCN1C=C2C(=O)C(C)(OC(=O)CCC(=O)OC)C(=O)C(Br)=C2C=C1c1ccc(OC)cc1 (centres undefined),7.6%,31.6µM*,26.9%,.,29.7%,9.1%
Cc1ccc(S(=O)(=O)Oc2cccc(/C=N/n3cnnc3)c2)cc1,1.5%,-4.6%,-2.0%,-15.5%,4.5%,2.5%
O=C(c1ccc(O)cc1)c1ccc(O)cc1O,-22.5%,-17.0%,0.9%,30.7%,3.6%,3.3%
COC(=O)C1=C(C(=O)OC)SC(=C(Cl)C(=S)Sc2ccccn2)S1,.,.,.,4.47µM*,.,.
CC(=O)Nc1ccc(C=NNc2ccc([N+](=O)[O-])cc2S(=O)(=O)Nc2ccccc2C(=O)O)cc1,?,-17.8%,-2.0%,?,0.1%,?
Cc1cccc(N2CCN(c3cc(C(=O)O)c4cc(NC(=O)C(C)(C)C)ccc4n3)CC2)c1,.,.,.,14.1µM*,.,.
SMILES,EPAC1 antagonist,USP1 inh,EPAC1 agonist,12-LOX inh,EPAC2 ag,EPAC2 antagonist
Cc1cc(-c2csc3nc[nH]c(=S)c23)cc(C)c1C,-10.2%,-21.4%,10.7%,28.2µM*,-4.6%,-19.6%
Cc1oc(-c2ccccc2)nc1CC(=O)Nc1ccc(Cl)cc1Cl,.,.,.,7.94µM*,.,.
Cc1nc(-n2[nH]c3c(c2=O)CCCC3)[nH]c(=O)c1Cc1ccccc1,16.7%,28.2µM*,9.2%,0.0%,8.8%,0.4%
CNc1nc(-c2[nH]c(C)c(C(=O)OC)c2C)cs1,.,.,.,20µM*,.,.
O=C(O)Cc1sc(Nc2cccc3ccccc23)nc1-c1ccc(Cl)cc1,-21.3%,-19.6%,-1.3%,44.7µM*,-8.3%,0.5%
O=C(O)CCCN1C(=O)/C(=C\c2ccccc2OCc2ccccc2)SC1=S,50.1µM*,?,-1.0%,?,7.4%,?
Cc1c(C(=O)NN2CCCCC2)nn(-c2ccc(Cl)cc2Cl)c1-c1ccc(Cl)cc1,.,.,.,24.3µM*!,.,.
CCCCC(=O)NC(=S)Nc1ccc(Cl)c(C(=O)O)c1,-15.6%,-3.9%,10.0%,?,8.6%,3.1%
C/C(=N/Nc1ccc(Cl)cc1)c1ccc(Br)s1,.,.,.,11.2µM*,.,.
